Drawing on PubChem BioAssay (NCI), this text covers growth for nine compounds.

Where “and” joins values, the source holds several entries; their conditions need not be identical. Equal values may be shown once. The panel holds about 83,000 compounds, 20% with a hit somewhere; the sample as a whole holds those more often.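 The endpoint reported here, percent growth, reads 100 for growth as untreated, 0 for no net growth and -100 for all cells dead.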 Calls of active or inactive are those of the source. Rule for the calls: active = growth percent below 10; inactive = the rest.

This experiment concerns MCF7 breast. Put plainly: NCI-60 one-dose screen, 48 h (100 = growth as untreated, 0 = no growth, -100 = all killed). The conditions noted are these: 10 µM unless noted.
Consider `N#CC12COC3(CCCCC3C1(C#N)C#N)OC2=N` (centres undefined), for which the growth was -25.8% [100 µM] (active). The figure for `CCOC(=O)CCCOc1cc(-c2ccccc2F)nc2cc3c(cc12)OCO3` is 14.3% [100 µM] (inactive) and -100% [100 µM] (active); for `CCCCOC(=O)C1CC[C@H]2[C@@H]3CCc4cc(OC(=O)c5cccc6c(=O)c7ccccc7[nH]c56)ccc4[C@H]3CC[C@]12C` (some centres undefined) it is -86.3% [50 µM] (active) and -100% [50 µM] (active); for `O=C1c2c(O)ccc(O)c2C(=O)c2c(NCCNC(=O)C(O)C(O)C(O)C(O)CO)ccc(NCCNC(=O)C(O)C(O)C(O)C(O)CO)c21` (centres undefined) it is -95.5% [100 µM] (active) and -100% [100 µM] (active).

As for `CC(=O)Oc1ccc2ccc(=O)oc2c1OC(C)=O`, the growth is -69.1% [100 µM] (active) and -65% [100 µM] (active). In the case of `CC(=O)O[C@@H]1C[C@@]2(C)[C@@H]3CC=C4[C@@H](C[C@H](O)C(=O)C4(C)C)[C@]3(C)C(=O)C[C@]2(C)[C@H]1[C@@](C)(O)C(=O)/C=C/C(C)(C)OC(C)=O`, the growth was -52.5% [100 µM] (active) and -100% [100 µM] (active).

In the case of `COC(=O)c1ccc(CCc2cc(O)c(Br)cc2O)cc1`, the growth is -61.7% [100 µM] (active) and -71.7% [100 µM] (active). The figure for `Cc1cc(-c2nc3ccccc3s2)ccc1N` is 27.4% [100 µM] (inactive) and 5.42% [100 µM] (active); for `CCCCCCCCCCCCCC1=C(O)C(=O)C(CC2=C(O)C(=O)C(CCCCCCCCCCCCC)=C(O)C2=O)=C(O)C1=O` it is 2.9% [100 µM] (active) and -79.8% [100 µM] (active).
